Assay results as given in PubChem BioAssay AID1117361 (Southern Research Institute, 2015).
In all, about 3,600 compounds went through this assay and about 900 (25%) were called active. A selection follows. Potency and affinity values are given separately. A number with no mark means an inactive call. How the calls were made is not given here.

The compounds below were run against Protein Tat (Human immunodeficiency virus type 1 group M subtype B (isolate HXB2)) (UniProt P04608) (assay: inhibitors of Tat binding to TAR RNA, dose response, counter-screen for Vif-APOBEC3G degradation inhibitor project, biochemical, fluorescence polarization, FAM-labeled TAR RNA (AID 1117361)). Settings: outcome: dose series up to 100 µM unless noted; series mostly up to 100 µM; inhibition: at the top concentration.

Row | SMILES | outcome | inhibition
1 | O=C1CCCC(NCCCCCCNC2=C([N+](=O)[O-])C(=O)CCC2)=C1[N+](=O)[O-] | inactive | 
2 | CC(NCCO)C(=O)C12CC3CC(CC(C3)C1)C2 (stereo unspecified) |  | 2.03%
3 | CN(C)S(=O)(=O)N1CCC(CCCC2CCN(S(=O)(=O)N(C)C)CC2)CC1 | inactive | 
4 | CN1CCN(c2nc(-c3cccnc3)nc3ccccc23)CC1 |  | 6.08%
5 | C[C@@H]1NC(=O)[C@H](CCC(N)=O)NC(=O)c2cc([N+](=O)[O-])cc(I)c2NCCC[C@@H](C(N)=O)NC1=O | inactive | 
6 | O=C(COC(=O)c1cc(=O)[nH]c2ccccc12)Nc1cccc(S(=O)(=O)N2CCOCC2)c1 | inactive | 
7 | CN(Cc1ccccc1)C(=O)c1cccc(N2C(=O)NC3CC2(C)Oc2ccccc23)c1 (stereo unspecified) |  | 1.36%
8 | NC(=O)c1ccc(NC(=O)CSc2nc3ccccc3c(=O)n2CCCN2CCOCC2)cc1 |  | 3.3%
9 | CCCCCCn1c(SCC(=O)Nc2cc(C)on2)nc2ccccc2c1=O |  | 1.35%
10 | Cc1sc(-c2ccccn2)nc1OC(=O)c1cccc(Cl)c1Cl |  | 1.35%
11 | CCCS(=O)(=O)N1CCCC(C(=O)NCCCOC(C)C)C1 (stereo unspecified) |  | 5.41%
12 | CC(C)C(=O)Nc1nnc(Sc2ccc(N(C)C)cc2)s1 |  | 22.3%
13 | O=S(=O)(c1ccccc1)N1CCN(S(=O)(=O)N2CCCCC2)CC1 |  | 2.05%
14 | COc1cc(C(=O)OCC(=O)N2CCCC2)cc(OC)c1OC |  | 2.03%
15 | Cc1ccccc1NC(=O)Cc1nc(COC(=O)Cc2ccccc2F)cs1 | inactive | 
16 | COc1ccc(S(=O)(=O)NNC(=O)c2sccc2-n2cccc2)cc1 | inactive | 
17 | COC(=O)CC1Oc2ccccc2N(Cc2ccccc2)C1=O (stereo unspecified) |  | 6.08%
18 | CCOC(=O)C1(Cc2ccc(OC)cc2)CCN(C(=O)c2cccc3nccnc23)CC1 | inactive | 
19 | O=C(Nc1cccc(C(F)(F)F)c1)c1cc(S(=O)(=O)N2CCCCC2)ccc1N1CCOCC1 | inactive | 
20 | O=C(CN1CCN(S(=O)(=O)c2ccc(F)cc2)CC1)Nc1cc(C(F)(F)F)ccc1Cl |  | 2.05%
21 | Cc1cccc(Cc2nnc(CCC(=O)N(C)C3CCOC3)o2)c1 (stereo unspecified) | inactive | 
22 | Cc1noc(C)c1COC(=O)c1cccc(S(=O)(=O)N2CCCCCC2)c1 | inactive | 
23 | O=C(NCc1cccs1)Nc1cccs1 |  | 25.9%

Row | SMILES | outcome | inhibition
24 | c1ccc(CCc2nn3c(C4COc5ccccc5O4)nnc3s2)cc1 (stereo unspecified) |  | 0.33%
25 | CCOc1ccc(N(CC(=O)NC2CCCCC2)S(=O)(=O)c2c(C)noc2C)cc1 |  | 6.14%
26 | CCOc1ccc(N(CC(=O)NCc2ccc(F)cc2)S(=O)(=O)c2c(C)noc2C)cc1 |  | 4.09%
27 | C=C(C)Cn1c(C)cc(C)c(S(=O)(=O)c2ccccc2C)c1=O |  | 6.82%
28 | C/C(=C\C(=O)c1ccc(Br)cc1)N1CCCCC1 | inactive | 
29 | COc1cc(Br)c(CNc2cc(C)ccc2C)cc1OC |  | 3.01%
30 | COc1ccc(OCC(O)CNc2ccc(Br)cc2)cc1 (stereo unspecified) |  | 3.41%
31 | COc1ccc(NCc2nc3ccccc3n2CCOc2ccccc2)cc1 |  | 24.6%
32 | O=c1cc(OCc2ccccc2)cc[nH]1 | inactive | 
33 | NCCOc1ccccc1Cc1ccccc1 |  | 4.09%
34 | O=C(NC(=S)NCCN1CCOCC1)c1ccc(Cl)cc1Cl |  | 4.73%
35 | CN(C1=C(NC(=O)c2ccc(Cl)cc2)C(=O)c2ccccc2C1=O)c1ccccc1 |  | 7.5%
36 | CC(=O)NCCC(=O)NCc1ccc(F)cc1 |  | 4.73%
37 | Cc1cccc(N2CCN(C(=O)c3ccncc3)CC2)c1C |  | 19.8%
38 | CCOc1ccc(S(=O)(=O)N2CC(=O)Nc3ccccc32)cc1C#N |  | 4.34%
39 | C=CCc1cc(/C=N\NC(=O)CSc2nnc(CCCc3ccc(OC)c(C)c3)o2)cc(OC)c1O |  | 2.05%
40 | Cc1ccc(Nc2cnn(C34CC5CC(CC(CC(=O)O)(C5)C3)C4)c(=O)c2Cl)cc1C |  | 2.03%
41 | CCOC(=O)CN1C(=O)C(Sc2n[nH]c(-c3ccccc3)n2)CCc2ccccc21 (stereo unspecified) |  | 8.11%
42 | NCCC(=O)N1c2ccccc2Sc2ccccc21 | inactive | 
43 | COc1cccc(CNCCc2c[nH]c3ccccc23)c1OCc1ccccc1 |  | 23.9%
44 | CCOc1cc(CNc2ccc(O)cc2)cc(Br)c1OCc1ccccc1F |  | 3.3%
45 | CCOCC(O)CS(=O)Cc1ccccc1 (stereo unspecified) | inactive | 
46 | CC(=NNC(=S)SCc1ccccc1)c1ccccn1 | inactive | 

Row | SMILES | outcome | inhibition
47 | Cc1cc(C)n2nc(C(=O)Nc3cccnc3)nc2n1 |  | 4.73%
48 | O=C(Nc1cccnc1)c1sc(Nc2ccccc2F)nc1-c1ccccc1 | inactive | 
49 | Cc1cc(NC(=O)CSc2nnc(-c3ccoc3C)n2N)no1 |  | 8.78%
50 | CCOC(=O)N1CCN(S(=O)(=O)c2ccc(F)c(C(=O)Nc3cc(C)cc(C)c3)c2)CC1 |  | 3.41%
51 | CC(C)OCCCNC(=O)CNC(=O)c1cccs1 | inactive | 
52 | COc1ccc(S(=O)(=O)N2CCN(C(=O)c3cc(C)on3)CC2)cc1 | inactive | 
53 | Cc1ccc(C(=O)/C=C/c2cc(C#N)n(C)c2C)cc1 | inactive | 
54 | CCOC(=O)c1c(NC(=O)CSc2nncs2)sc(C)c1C |  | 2.73%
55 | O=C1CCCC2=C1C(O)(C(F)(F)F)C(=O)N2Cc1ccccc1 (stereo unspecified) |  | 2.73%
56 | CCOC(=O)C1=C(C)n2c(s/c(=C/c3cccc([N+](=O)[O-])c3)c2=O)=NC1c1ccc(O)c(OC)c1 (stereo unspecified) |  | 8.11%
57 | CCOC(=O)C1(C)NC(c2ccco2)C2C(=O)N(CC)C(=O)C21 (stereo unspecified) | inactive | 
58 | CCN(Cc1ccccc1)S(=O)(=O)c1ccc(C(=O)Nc2nnc(C3CC3)o2)cc1 |  | 3.38%
59 | COCCNC(=O)COc1ccc(Br)cc1Cl | inactive | 
60 | COc1ccc(-c2cc3ccc(OCc4nn[nH]n4)cc3oc2=O)cc1 |  | 17.7%
61 | NC(=O)c1ccc(N2CCN(c3ncc(C(F)(F)F)cc3Cl)CC2)cc1 |  | 12.4%
62 | O=C(Cn1cc2c(n1)CCCC2)NCc1cccnc1 |  | 3.41%
63 | COc1ccc(S(=O)(=O)N2CCC(C(=O)NCCC3=CCCCC3)CC2)cc1C | inactive | 
64 | O=C(/C=C/c1ccco1)c1cccnc1 |  | 3.67%
65 | Clc1ccc(-c2nnc(SCc3ccon3)o2)c(Cl)c1 |  | 4.05%
66 | CCOC(=O)c1cccc(NC(=O)CCc2nc(-c3ccc(C)cc3)no2)c1 | inactive | 
67 | CCCOc1ccc(-c2nnn(CC(=O)OCC)n2)cc1 | inactive | 
68 | O=C1c2ccccc2C(=O)N1CCc1csc(-c2ccc(F)cc2)n1 |  | 2.03%
69 | O=C(O)Cn1c(O)c(C=Nc2ccccc2)sc1=S |  | 18.2%

Row | SMILES | outcome | inhibition
70 | Cc1cc(C)c(C)c(S(=O)(=O)N2C(=S)NC(=O)C2C(C)C)c1C (stereo unspecified) |  | 0.68%
71 | Cc1cc(Oc2ccc(-c3ccccc3)cc2)n2ncnc2n1 |  | 0.68%
72 | CCn1c(SCC(=O)NCc2ccc3c(c2)OCO3)nnc1-c1cccs1 |  | 0.68%
73 | CCOC(=O)C/C(C)=N\Nc1ccc([N+](=O)[O-])cc1[N+](=O)[O-] | inactive | 
74 | O=S(=O)(c1cccc(C(F)(F)F)c1)N1CCN(c2ccccc2)CC1 |  | 0.68%
75 | CN(C)S(=O)(=O)c1ccc(NC(=O)N2CCN(c3cccc(C(F)(F)F)c3)CC2)cc1 |  | 2.03%
76 | COc1cccc(CNCC(=O)Nc2ccc(N3CCOCC3)cc2)c1 | inactive | 
77 | O=C(c1ccc(N2CCN(C3CC(=O)N(c4ccc(F)cc4)C3=O)CC2)cc1)c1cccnc1 (stereo unspecified) | inactive | 
78 | C=CCOc1c(Br)cc(CNn2nnnc2N)cc1OCC |  | 8.19%
79 | O=C(O)CN1C(=O)COc2cc(S(=O)(=O)N3CCCC3)ccc21 |  | 8.78%
80 | O=C(c1cc(Cl)ccc1Cl)N1CCN(c2ccccn2)CC1 |  | 2.7%
81 | Clc1ccc(-c2cnc(Oc3ccccc3)nc2)cc1 | inactive | 
82 | O=C(CNS(=O)(=O)c1ccc(Br)s1)N1CCCC1 |  | 1.35%
83 | CCCCCC(=O)Nc1nnn(CCC)n1 |  | 4.77%
84 | Cc1ccc(-n2nc(-c3ccc(N)cc3)cc2N)cc1 |  | 15%
85 | Cc1ccc(S(=O)(=O)Nc2cc(NC(=O)CN3CCOCC3)ccc2Cl)cc1 | inactive | 
86 | CCOCC(=O)Nc1ccc(C)c(Cl)c1 |  | 8.19%
87 | CCOC(=O)N1CCN(C(=O)c2cnn(-c3ccccc3)c2NC(=O)c2ccccc2F)CC1 | inactive | 
88 | Cc1ccc(C=Nc2ccccc2C(N)=O)s1 | inactive | 
89 | O=C(Nc1ccc(F)cc1F)NC1CCN(S(=O)(=O)c2ccc(F)cc2)CC1 |  | 4.12%
90 | Cc1nc(-c2noc(-c3ccccc3Cl)n2)c(C(F)(F)F)o1 | inactive | 
91 | O=C(Cn1cncn1)N/N=C/c1ccccc1Cl |  | 0.82%
92 | CCOc1cccc(-c2cc(=O)[nH][nH]2)c1 | inactive | 

Row | SMILES | outcome | inhibition
93 | Cc1csc(NC(=O)C(NS(=O)(=O)c2ccc(Br)s2)c2ccccc2)n1 (stereo unspecified) |  | 0.68%
94 | CC(=O)c1c(C)[nH]c(C(=O)OCC(=O)C(C)(C)C)c1C | inactive | 
95 | CCOC(=O)c1c(C)[nH]c(C(=O)OCC(=O)Nc2sc(C(=O)N(C)C)c(C)c2C(=O)OCC)c1C |  | 12.4%
96 | CCCOc1ccc2oc(=O)c3c(c2c1)CCCN3C(=O)CN1CCc2ccccc2C1 |  | 4.77%
97 | COC1=CC(=O)C(C2CC(=O)c3c(O)cc(O)cc3O2)=CC1=O (stereo unspecified) |  | 3.01%
98 | COc1cc(Cl)c(C)cc1NC(=O)COc1cc(C)nc(C(C)C)n1 |  | 1.35%
99 | O=C(CCC(=O)N1CCN(S(=O)(=O)c2ccccc2)CC1)NC1CCCc2ccccc21 (stereo unspecified) |  | 1.36%
100 | CCOc1ccc(-c2nc(CN3CCCCC3CCn3cccn3)c(C)o2)cc1 (stereo unspecified) | inactive | 
101 | N#CCSc1nc2sc3c(c2c(=O)n1C1CCCCC1)CCCC3 | inactive | 
102 | CN(C)[C@H]1N(C(=O)c2ccc(Br)cc2)N=C2c3ccccc3S(=O)(=O)N21 |  | 4.73%
103 | COc1cc(C2NC(=O)NC(C)=C2C(=O)OCC2CCCO2)ccc1O (stereo unspecified) |  | 8.19%
104 | COc1ccc(NC(=S)N(CCCN2CCCC2)Cc2ccco2)cc1 | inactive | 
105 | CCCCCC(=O)N1C[C@@H](n2cc(C3CC3)nn2)[C@H](O)C[C@@H]1c1ccc(C)cc1 |  | 9.02%
106 | O=C(O)CCN1CCOCC1 |  | 0.68%
107 | COc1cccc(OC)c1C(=O)NC(C)C12CC3CC(CC(C3)C1)C2 (stereo unspecified) |  | 8.87%
108 | Brc1ccc(-c2nnc(-c3cccc(Br)c3)o2)cc1 | inactive | 
109 | O=C1OC(c2ccc(Br)cc2)=N/C1=C\N1CCCCC1 |  | 2.7%
110 | CCn1c(SC(C)C)nnc1-c1cc(-c2ccccc2)sc1N |  | 9.07%
111 | COCCNC(=O)Cn1ncc2ccsc2c1=O |  | 2.03%
